Among all 340,000 compounds or so, about 240 (0.071%) were called active. The sample holds actives, similar compounds and a random draw of the others, so the mix is not that of the screen. Calls come from the whole dose curve.
These compounds were tested against Snurportin-1 (Homo sapiens) + GTP-binding nuclear protein Ran (Homo sapiens) + Importin subunit beta-1 (Homo sapiens) (UniProt O95149+P62826+Q14974) (assay: qHTS Assay for Inhibitors of RanGTP induced Rango (Ran-regulated importin-beta cargo) - Importin beta complex dissociation). Conditions: Biochemical FRET Rango-importin beta; series mostly up to 46.1 µM.
From the text: NIH Molecular Libraries Probe Production Centers Network [MLPCN] NIH Chemical Genomics Center [NCGC] MLPCN Grant: R03 MH090808-01A1 Assay Submitter (PI): Petr Kalab NCGC Assay Overview: The small GTPase Ran regulates transport of macromolecules between the nucleus and the cytoplasm (nuclear transport) and has important functions in mitotic spindle assembly, nuclear envelope (NE) formation and nuclear pore complex (NPC) assembly. RanGTP gradient is thought to promote spindle assembly by providing a spatial clue to microtubule nucleation and Aurora A activation. Because the localized release and binding of importin alpha cargos relays this spatial clue to SAFs, inhibitors of the Rango - importin beta complex can then be used in further understanding their role in cell cycle specifically in mitosis progression. […] Activation of Aurora A has been linked to different types of cancer and a number of Aurora kinase inhibitors are being developed as potential canter therapeutics; therefore, identified inhibitors of this complex could be developed into potential anti-mitotic probes for cancer treatment. Purified recombinant proteins Rango - importin beta and RanGTP-RCC1 stock premixes were provided by the assay submitter. The assay used a fluorescence resonance energy transfer (FRET) Rango biosensor that contains the IBB of human snurportin 1 flanked by yellow fluorescent protein (EYFP) at the amino terminus and cerulean CFP10 at the carboxy terminus. […] RanGTP binding to the complex (in the presence of RCC1) releases the Rango from the complex. The flexibility of the IBB in the freed Rango allows the donor - acceptor fluorophores to interact, resulting in a high FRET signal. Inhibitors will therefore be identified based on the ability to interfere with the FRET signal increase. DMSO treated and no RanGTP-RCC1 (buffer only) wells were used as negative and positive controls respectively. FRET readings were obtained at two time points. FRET reading prior to importin beta addition (pre-read) were used flag potential compound interference; FRET reading after importin beta addition (post-read) were used to identify inhibitors.
NCGC Assay Protocol Summary: Two and a half uL/well of Rango- importin beta premix solution (0.1 uM Rango, 0.25 uM importin beta, 1x PBS, 1mM DTT, 0.02% Tween-20, 0.1% BSA final concentrations) was dispensed into 1536-well assay plates (Greiner, solid black medium-binding plates) with Aurora Discovery BioRAPTR Flying Reagent Dispenser (FRD; Beckton-Dickenson). Compound solution (23 nL) was transferred to the assay plate using Kalypsys pin tool equipped with a 1536-pin tool and incubated at room temperature for 5 min followed by a FRET pre-read using the PerkinElmer Envision plate reader. Two and a half uL/well of RanGTP-RCC1 premix solution (0.6 uM Ran, 2mM GTP, 0.2 uM RCC1, 1x PBS, 1mM DTT, 0.02% Tween-20, 0.1% BSA final concentrations) were then added and incubated at room temperature giving a final reaction volume of 5uL. After 45min FRET post-read was obtained via the Envision plate reader using the same optics and settings as the pre-read (CFP/YFP optimized dual optical module D450/D505; excitation mirror CFP 430/24 nm; and emission filters CFP 486/10 nm and YFP 530/10 nm).
Note: nearly all actives have a fitted effect of over 45% in size.
Potency is the fitted concentration of half-maximal effect.

Potency, active:
O=C(CN1C(=O)/C(=C\c2ccc(C(F)(F)F)cc2)Sc2ccccc21)NCc1ccco1 11.6 µM [inconclusive]
COc1cc2c(cc1OC)C(/C=C/c1ccco1)=NCC2 8.2 µM [inconclusive]

Potency, inactive:
O=C(NN=CC=Cc1ccccc1)C(O)C(O)C(=O)NN=CC=Cc1ccccc1 (centres undefined)
CCc1nnc(NC(=O)c2cc(S(=O)(=O)N3CCN(CC)CC3)ccc2Cl)s1
CC(=O)OCC(=O)C1(O)CCC2C3CC(C)C4=CC(=O)CCC4(C)C3C(O)CC21C (centres undefined)
CN(C)CCNC(=O)c1ccc(Cl)c2cc3ccccc3nc12
CCc1ccc(C(=O)C(C)OC(=O)CN2C(=O)NC3(CCCC3)C2=O)cc1 (centres undefined)
O=C(NNC(=O)c1ccccc1O)c1ccccc1O
COc1ccc(N)c(C)c1
CN(C(=O)c1cccc(NC(=O)Cc2cccc(NC(=O)C3CCCN(C(=O)C4CC4)C3)c2)c1)C1CCC1 (centres undefined)
NC1=NOC(=O)C1C1CCCCC1 (centres undefined)
Cc1ccc(OCCNC(=O)c2cccc(S(=O)(=O)N3CCN(Cc4ccccc4)CC3)c2)cc1
O=C(Nc1ccccc1)Oc1cccc2cccnc12
O=C(NCCc1ccccc1)c1c[nH]c2ccc(F)cc2c1=O
Cc1ccc(-c2csc(C(C#N)=C(O)CN3CCN(C(=O)c4ccco4)CC3)n2)cc1
COc1ccc(CCNC(=O)c2ccc(NC(=O)CC3SC(N4CCCCC4)=NC3=O)cc2)cc1OC (centres undefined)
COC(=O)c1ccc(NCc2cc(O)ccc2O)cc1
CC1C(C)N(C(=O)CCl)c2ccccc2N1C(=O)CCl (centres undefined)
NC(=S)NN=C1CCCC(C(F)(F)F)C1 (centres undefined)
O=C(NCC1CCCCC1)NCC1CCCCC1
CCN1CCC(O)(/C=C/c2ccc(C)cc2)C(C(=O)/C=C/c2ccc(C)cc2)C1 (centres undefined)
CSCCC(NC(=O)COc1ccccc1)C(=O)N1CCN(c2cccc(C(F)(F)F)c2)CC1 (centres undefined)
C=CCOC(=O)N1CCC2CC1c1cc(-c3ccc(OC)cc3)ccc12 (centres undefined)
COc1ccc2oc(N)nc2c1
Cc1cccc(CC2(O)C(=O)Nc3ccccc32)n1 (centres undefined)
CCCN(C(=O)COC(=O)CNS(=O)(=O)c1ccc(NC(C)=O)cc1)C1CCS(=O)(=O)C1 (centres undefined)
COC(=O)Cc1c(-c2[nH]c3ccccc3c2CC(=O)OC)[nH]c2ccccc12
Cc1cc(OCCCC(=O)Nc2cc(S(=O)(=O)N3CCOCC3)ccc2N2CCOCC2)ccc1Cl
CCN(CC)S(=O)(=O)c1cccc(NC(=O)c2ccc(S(=O)(=O)N3CCCC3)cc2)c1
